According to PubChem BioAssay (NCATS):
Results filed as inconclusive are left out. Calls of active or inactive are those of the source. Calls come from the whole dose curve; as a rule, active = well fitted inhibition curve with a large enough effect; inconclusive = small, poorly fitted or top-dose-only effect; inactive = flat fitted curve, though single readings scatter.

Legend:
[1] = tested on: CRL-7250; assay: Cytotoxic Profiling of Annotated Libraries Using Quantitative High-Throughput Screening (AID 1296008); conditions: Five cell lines viability, CellTiter-Glo ATP luminescence, 48-72 h; max response: stronger effect = lower value; for max response: % is set by controls: 0 for no effect and ±100 for the full control effect
Procedure, shortened: (§1)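 Compounds were pin-transferred onto cells and incubated 48 or 72 hr at 37 degree Celsius, 95% humidity. CellTiter-Glo was added, plates sat 10 min at room temperature, then ATP-coupled luminescence was imaged as the viability read-out.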

[2] = tested on: HEK293; assay: as above; conditions: Five cell lines viability, CellTiter-Glo ATP luminescence, 48-72 h; max response: stronger effect = lower value
Procedure, shortened: as §1

[3] = tested on: HaCat; assay: as above; conditions: Five cell lines viability, CellTiter-Glo ATP luminescence, 48-72 h; max response: stronger effect = lower value
Procedure, shortened: as §1

[4] = tested on: FAB9; assay: qHTS profiling for inhibitors of Plasmodium falciparum proliferation (AID 504749); conditions: P. falciparum in erythrocytes, SYBR Green DNA, 72 h; series mostly up to 28.7 µM
Procedure, shortened: (§2)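 Parasite proliferation within erythrocytes, 72 h exposure. Endpoint: SYBR Green I fluorescence after overnight lysis at room temperature. Controls: 0.29 uM artemisinin, DMSO.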

[5] = tested on: GB4; assay: as above; conditions: P. falciparum in erythrocytes, SYBR Green DNA, 72 h; series mostly up to 28.7 µM
Procedure, shortened: as §2

[6] = tested on: HB3; assay: as above; conditions: P. falciparum in erythrocytes, SYBR Green DNA, 72 h; series mostly up to 28.7 µM
Procedure, shortened: as §2

[7] = tested on: ICS; assay: as above; conditions: P. falciparum in erythrocytes, SYBR Green DNA, 72 h; series mostly up to 28.7 µM
Procedure, shortened: as §2

[8] = tested on: JCK; assay: as above; conditions: P. falciparum in erythrocytes, SYBR Green DNA, 72 h; series mostly up to 28.7 µM
Procedure, shortened: as §2

[9] = tested on: N140; assay: as above; conditions: P. falciparum in erythrocytes, SYBR Green DNA, 72 h; series mostly up to 28.7 µM
Procedure, shortened: as §2

[10] = tested on: P93_24; assay: as above; conditions: P. falciparum in erythrocytes, SYBR Green DNA, 72 h; series mostly up to 28.7 µM
Procedure, shortened: as §2

[11] = tested on: P94_40; assay: as above; conditions: P. falciparum in erythrocytes, SYBR Green DNA, 72 h; series mostly up to 28.7 µM
Procedure, shortened: as §2

[12] = tested on: PAD; assay: as above; conditions: P. falciparum in erythrocytes, SYBR Green DNA, 72 h; series mostly up to 28.7 µM
Procedure, shortened: as §2

[13] = tested on: PC15; assay: as above; conditions: P. falciparum in erythrocytes, SYBR Green DNA, 72 h; series mostly up to 28.7 µM
Procedure, shortened: as §2

[14] = tested on: PC26; assay: as above; conditions: P. falciparum in erythrocytes, SYBR Green DNA, 72 h; series mostly up to 28.7 µM
Procedure, shortened: as §2

[15] = tested on: PC49; assay: as above; conditions: P. falciparum in erythrocytes, SYBR Green DNA, 72 h; series mostly up to 28.7 µM
Procedure, shortened: as §2

[16] = tested on: SC27B; assay: as above; conditions: P. falciparum in erythrocytes, SYBR Green DNA, 72 h; series mostly up to 28.7 µM
Procedure, shortened: as §2

[17] = tested on: TAB109; assay: as above; conditions: P. falciparum in erythrocytes, SYBR Green DNA, 72 h; series mostly up to 28.7 µM
Procedure, shortened: as §2

[18] = tested on: TAB113; assay: as above; conditions: P. falciparum in erythrocytes, SYBR Green DNA, 72 h; series mostly up to 28.7 µM
Procedure, shortened: as §2

[19] = tested on: TAB165; assay: as above; conditions: P. falciparum in erythrocytes, SYBR Green DNA, 72 h; series mostly up to 28.7 µM
Procedure, shortened: as §2

[20] = tested on: W2; assay: as above; conditions: P. falciparum in erythrocytes, SYBR Green DNA, 72 h; series mostly up to 28.7 µM
Procedure, shortened: as §2
Note: nearly all actives have a fitted effect of over 60% in size.
Potency is the fitted concentration of half-maximal effect.

C/C=C(\C)C(=O)O[C@H]1[C@H](OC(C)=O)[C@]2(CO)[C@H](O)[C@H](O)[C@]3(C)C(=CCC4[C@@]5(C)CC[C@H](O[C@@H]6O[C@H](C(=O)O)[C@@H](O)[C@H](O[C@@H]7OC[C@H](O)[C@H](O[C@@H]8OC[C@H](O)[C@H](O)[C@H]8O)[C@H]7O)[C@H]6O[C@@H]6O[C@H](CO)[C@@H](O)[C@H](O)[C@H]6O)C(C)(C)C5CC[C@]43C)[C@@H]2CC1(C)C (stereo partly specified)
inactive: max response [1] 4.83% | outcome [2] | max response [3] 3.31%

COCC1OC(=O)c2coc3c2C1(C)C1=C(C3=O)C2CCC(=O)C2(C)CC1O (stereo unspecified)
inactive: outcome [1] | outcome [2] | outcome [3]

COC(=O)N1CCN(C(=O)Cc2ccc(Cl)c(Cl)c2)[C@@H](CN2CCCC2)C1
inactive: max response [1] -2.38% | max response [2] -9.31% | max response [3] -8.83%

COC1=CC(=O)O[C@@H](CCc2ccccc2)C1
inactive: outcome [1] | max response [2] 0.422% | max response [3] 3.86%

CCCN1CCO[C@H]2c3cc(O)ccc3OC[C@@H]21
inactive: outcome [1] | outcome [2] | max response [3] 3.96%

C[C@H]1O[C@@H](O[C@H]2C[C@@H](O)[C@]3(CO)C4C(CC[C@]3(O)C2)[C@@]2(O)CC[C@H](C3=CC(=O)OC3)[C@@]2(C)C[C@H]4O)[C@@H](O)[C@@H](O)[C@H]1O (stereo partly specified)
active: Potency [1] 122 nM | Potency [2] 343 nM | Potency [3] 968 nM

COC1CC(O[C@H]2CC[C@]3(C=O)C4CC[C@]5(C)[C@@H](C6=CC(=O)OC6)CC[C@]5(O)[C@@H]4CC[C@]3(O)C2)OC(C)C1O[C@@H]1O[C@H](CO)[C@@H](O)[C@H](O)[C@H]1O (stereo partly specified)
active: Potency [1] 96.8 nM | Potency [2] 153 nM | Potency [3] 1530 nM

C[C@H]1C(=O)O[C@H]2[C@H](O)[C@]34C5OC(=O)[C@]3(O[C@@H]3OC(=O)[C@H](O)C34[C@H](C(C)(C)C)[C@H]5O)C12O (stereo partly specified)
inactive: outcome [1] | max response [2] -8.69% | outcome [3]

CCN1C[C@]2(COC)[C@H](O)C[C@H](OC)[C@]34[C@@H]5C[C@]6(O)[C@H](OC(=O)c7ccccc7)[C@@H]5[C@@](O)([C@H]([C@H](OC)[C@H]23)[C@@H]14)[C@@H](O)[C@@H]6OC
inactive: outcome [1] | outcome [2] | max response [3] 1.58%

COC1CC(OC2CCC3(C=O)C(CCC4C3CCC3(C)C(C5=CC(=O)OC5)CCC43O)C2)OC(C)C1OC1OC(CO)C(O)C(O)C1O (stereo unspecified)
active: Potency [1] 96.8 nM | Potency [2] 193 nM | Potency [3] 685 nM

O=C1CC[C@@]2(O)C3Cc4ccc(O)c5c4C2(CCN3CC2CC2)[C@H]1O5 (stereo partly specified)
inactive: Potency [4] | Potency [5] | Potency [6] | Potency [7] | Potency [8] | Potency [9] | Potency [10] | Potency [11] | Potency [12] | Potency [13] | Potency [14] | Potency [15] | Potency [16] | Potency [17] | Potency [18] | Potency [19]

CN1C(=O)N(c2ccc(C#N)c(C(F)(F)F)c2)C(=O)[C@]1(CO)c1ccccc1
inactive: outcome [1] | max response [2] -8.53% | max response [3] 1.18%

COc1c(C(C)C)cc2c(c1O)[C@@]1(C(=O)O)CCCC(C)(C)C1CC2 (stereo partly specified)
inactive: outcome [1] | outcome [2] | max response [3] 0.977%

C[C@H]1CC[C@@H]2[C@@H](C)[C@H]3[C@H](C[C@H]4[C@@H]5CC=C6CC(O[C@@H]7O[C@H](CO)[C@H](O)[C@H](O[C@@H]8O[C@H](CO)[C@@H](O)[C@H](O)[C@H]8O)[C@H]7O[C@H]7O[C@@H](C)[C@H](O)[C@@H](O)[C@H]7O)CC[C@]6(C)[C@H]5CC[C@]34C)N2C1 (stereo partly specified)
inactive: Potency [4] | Potency [5] | Potency [6] | Potency [7] | Potency [8] | Potency [9] | Potency [10] | Potency [11] | Potency [12] | Potency [13] | Potency [14] | Potency [15] | Potency [16] | Potency [17] | Potency [18] | Potency [19]

CCC1(CC)C(=O)NC(=O)N(C)C1=O
inactive: Potency [4] | Potency [5] | Potency [6] | Potency [7] | Potency [8] | Potency [9] | Potency [10] | Potency [11] | Potency [12] | Potency [13] | Potency [14] | Potency [15] | Potency [16] | Potency [17] | Potency [18] | Potency [19]

CN1[C@@H]2CC[C@H]1CC(OC(=O)C1C=Nc3ccccc31)C2 (stereo partly specified)
inactive: max response [1] 0.829% | max response [2] -5.26% | max response [3] 2.07%

CCCCCCn1c(=O)c(C(=O)Nc2ccc(C(=O)OCCC)cc2)c(O)c2ccccc21
inactive: max response [1] 0.836% | outcome [2] | outcome [3]

CC(=O)O[C@H]1C[C@@H](OC(C)=O)C(C)(C)C2C[C@@H](O)[C@]3(C)C(CC[C@@]4(C)[C@H](C5=CC(=O)OC5O)C[C@H]5O[C@]543)[C@]21C (stereo partly specified)
inactive: max response [1] 2.14% | outcome [2] | max response [3] -10.3%

C=C(CO)C(=O)O[C@H]1C/C(C)=C/CC/C(CO)=C/[C@H]2OC(=O)C(=C)[C@H]12
inactive: max response [1] -2.43% | max response [2] -5.5% | outcome [3]

CC(C)=C1CC[C@]23CO[C@H](C2)[C@@](O)(C(=O)O)CCC13 (stereo partly specified)
inactive: max response [1] 4.82% | outcome [2] | max response [3] -7.37%

CCC1(c2ccccc2)C(=O)NC(=O)N(C(=O)c2ccccc2)C1=O (stereo unspecified)
inactive: Potency [4] | Potency [5] | Potency [6] | Potency [7] | Potency [8] | Potency [9] | Potency [10] | Potency [11] | Potency [12] | Potency [13] | Potency [14] | Potency [15] | Potency [16] | Potency [17] | Potency [18] | Potency [19]

C[C@]12CC[C@@H](O)C[C@H]1CC[C@@H]1[C@@H]2CC[C@]2(C)C(=O)CC[C@@H]12
inactive: max response [1] -3.83% | max response [2] -17.8% | max response [3] -0.89%

C[CH2][Hg][S]c1ccccc1C(=O)O
active: Potency [4] 5.62 µM | Potency [5] 1.69 µM | Potency [6] 2.24 µM | Potency [7] 1.26 µM | Potency [8] 10 µM | Potency [9] 2.24 µM | Potency [10] 2.82 µM | Potency [11] 3.16 µM | Potency [12] 2.82 µM | Potency [13] 4.47 µM | Potency [14] 3.79 µM | Potency [15] 2.24 µM | Potency [16] 3.98 µM | Potency [17] 2.51 µM | Potency [18] 3.16 µM | Potency [19] 2.24 µM | Potency [20] 2.13 µM | Potency [1] 16800 nM
